{"source": "PubChem BioAssay (NCI)", "note": "Compounds without any hit were thinned out: in the full panel of roughly 83,000, 20% have a hit.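 48-hour exposure, single concentration, 96-well plates; percent growth endpoint where 0 means no net growth. Active: below 10.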 Values without a mark were called inactive. Activity calls are given as the source filed them."}
{"tested_on": "LOX IMVI melanoma", "experiment": "NCI-60 one-dose screen, 48 h (100 = growth as untreated, 0 = no growth, -100 = all killed)", "settings": "10 µM unless noted"}
{"smiles": "COc1ccc2c(c1)NC(=O)CN2c1nc(NC2CC2)nc2ccccc12", "growth": "34.9%"}
{"smiles": "Nc1c(C(=O)Nc2cccc(Cl)c2Cl)sc2nc3c(cc12)C(=O)CCC3", "growth": "95.5%"}
{"smiles": "CC(=O)Nc1ccc(S(=O)(=O)N2C(=O)CCC2C(=O)Nc2ccc(Br)cc2)cc1", "note": "(stereo unspecified)", "growth": "6.05% (active)"}
{"smiles": "Nc1nc(-c2cc3ccccc3o2)cc(=O)c(=O)[nH]1", "growth": "98.6%"}
{"smiles": "Cc1nn(-c2ccc(Cl)cc2)c(=O)n1CCOc1ccccc1Cl", "growth": "90.1%"}
{"smiles": "Cc1cc(C(=O)CSc2nc3ccccc3c(=O)[nH]2)c(C)n1C", "growth": "94.7%"}
{"smiles": "Cc1ccc(C2=NN(c3ccc(S(=O)(=O)NC(=O)NCc4ccccc4)cc3)C(c3ccc(N(C)C)cc3)C2)c(C)c1", "note": "(stereo unspecified)", "growth": "36.3%"}
{"smiles": "O=C(/C=C/CN1CCOCC1)Nc1cc2c(Nc3cccc(Cl)c3F)ncnc2cc1OCCOC(F)F", "growth": "80.7%"}
{"smiles": "COc1ccc(/C(=N/O)c2cc(OC)c(OC)c(OC)c2)c(OC)c1N", "growth": "45%"}
{"smiles": "O=[N+]([O-])c1ccc(S(=O)(=O)N2CCN(c3ccnc4cc(Cl)ccc34)CC2)c([N+](=O)[O-])c1", "growth": "32%"}
{"smiles": "Cc1cc(N/C=c2\\sc3ncnn3c2=O)no1", "growth": "97.3%"}
{"smiles": "O=C(Nc1ccc(F)c(Cl)c1)c1n[nH]c(=O)c2ccccc12", "growth": "87.4%"}
{"smiles": "O=C(CCCn1c(=O)c2sc3ccccc3c2n2nnc(-c3ccccc3)c12)NCCc1cnc[nH]1", "growth": "-16.7% (active)"}
{"smiles": "CC1=C(C#N)C(C)(C)C(C#N)=C(C)N1", "growth": "98.3%"}
{"smiles": "COc1cc(CCn2nnc3c(Nc4ccc(N5CCOCC5)cc4)ncnc32)cc(OC)c1", "growth": "97.5%"}
{"smiles": "COc1ccc(-c2cn[nH]c2-c2cc(OC)c3c(c2)OCO3)cc1", "growth": "22.8%"}
{"smiles": "Cc1ccc(OCCn2c(C)nn(-c3ccc(Cl)cc3)c2=O)cc1", "growth": "96.3%"}
{"smiles": "O=C(Nc1ccc(I)cc1)c1cc([N+](=O)[O-])ccc1O", "growth": "20.2%"}
{"smiles": "O=C(NNC(=S)Nc1ccccc1)c1ccccn1", "growth": "25.9%"}
{"smiles": "COc1ccc(-c2cn[nH]c2-c2cc(OC)c3c(c2)OCCO3)cc1", "growth": "30.2%"}
{"smiles": "COc1cc(Cn2c(SCCC(=O)Nc3ccc(F)cc3)nc3ccccc3c2=O)cc(OC)c1OC", "growth": "90.9%"}
{"smiles": "COc1cc(-c2cc(/C=C3\\CCCCC3=O)[nH]n2)cc(OC)c1OC", "growth": "93.8%"}
{"smiles": "Cc1ccc(S(=O)(=O)NCCCNc2nccc(-c3c(-c4ccccc4)nc4sccn34)n2)cc1", "growth": "32.6%"}
{"smiles": "O=C1C2=C(C(=O)c3c(O)ccc(O)c31)N(c1cccnc1)Cc1ccccc1O2", "growth": "-64.6% (active)"}
{"smiles": "COc1ccc(NC(=O)CSc2nc3ccc(Cl)cc3c(=O)n2-c2ccccc2C(F)(F)F)c(OC)c1OC", "growth": "88%"}
{"smiles": "CC(C)C[C@H](NC(=O)[C@@H](Cc1ccccc1)n1ccc(Nc2ccccc2)cc1=O)B(O)O", "growth": "-66.7% (active)"}
{"smiles": "Cc1cccc(NC(=O)c2sc3nc4c(cc3c2N)CCCC4)c1", "growth": "40.3%"}
{"smiles": "O=c1oc2c([nH]c3ccc4ccccc4c32)c2ccccc12", "growth": "98.8%"}
{"smiles": "CC1CCc2c(sc(NC(=O)CSc3nnc4ccccn34)c2C(N)=O)C1", "note": "(stereo unspecified)", "growth": "90.5%"}
{"smiles": "CC1Cc2c(N(C)C)ncnc2N(C)c2ccc(Cl)cc21", "note": "(stereo unspecified)", "growth": "35.8%"}
{"smiles": "CCC(=O)Oc1cc(/C=C/C(=O)O[C@H]2C[C@H]3CN4CCc5c([nH]c6cc(OC)ccc56)[C@@H]4C[C@@H]3[C@@H](C(=O)OC)[C@@H]2OC)ccc1OC", "growth": "79.5%"}
{"smiles": "CN(C)C/C=C/C(=O)Nc1cc2c(Nc3cccc(Cl)c3F)ncnc2cc1OCCOC(F)F", "growth": "43.9%"}
{"smiles": "O=C1Nc2cc(Cl)ccc2Oc2cc(Oc3ccccc3)ccc21", "growth": "51.5%"}
{"smiles": "c1cncc(CNc2ccccc2-c2nnc(Nc3ccc4c(c3)OCCO4)o2)c1", "growth": "27.1%"}
{"smiles": "COC1=CC(c2ccc[nH]2)=N/C1=C\\c1[nH]c(C)c(C(=O)CCCCC(=O)Oc2ccc3c(c2)CCC2C3CC[C@]3(C)[C@@H](O)CC[C@@H]23)c1C", "note": "(stereo partly specified)", "growth": "1.7% (active)"}
{"smiles": "COc1ccc(/C=c2\\sc3n(c2=O)C2C(NN=3)N(C)C(=O)N2C)cc1", "note": "(stereo unspecified)", "growth": "44.3%"}
{"smiles": "Cc1sc(N=Nc2ccc(N(C)C)cc2)[n+]([O-])c1C", "growth": "102%"}
{"smiles": "COc1cc(/C=C/C(=O)c2ccccc2O)ccc1OCCCOc1cc2c(cc1OC)C(=O)N1CCC[C@H]1C=N2", "growth": "-60.8% (active)"}
{"tested_on": "SK-MEL-28 melanoma", "experiment": "NCI-60 one-dose screen, 48 h (100 = growth as untreated, 0 = no growth, -100 = all killed)", "settings": "10 µM unless noted"}
{"smiles": "COc1ccc2c(c1)NC(=O)CN2c1nc(NC2CC2)nc2ccccc12", "growth": "54.7%"}
{"smiles": "Nc1c(C(=O)Nc2cccc(Cl)c2Cl)sc2nc3c(cc12)C(=O)CCC3", "growth": "65%"}
{"smiles": "CC(=O)Nc1ccc(S(=O)(=O)N2C(=O)CCC2C(=O)Nc2ccc(Br)cc2)cc1", "note": "(stereo unspecified)", "growth": "50.2%"}
{"smiles": "Nc1nc(-c2cc3ccccc3o2)cc(=O)c(=O)[nH]1", "growth": "112%"}
{"smiles": "Cc1nn(-c2ccc(Cl)cc2)c(=O)n1CCOc1ccccc1Cl", "growth": "96.6%"}
{"smiles": "Cc1cc(C(=O)CSc2nc3ccccc3c(=O)[nH]2)c(C)n1C", "growth": "121%"}
{"smiles": "Cc1ccc(C2=NN(c3ccc(S(=O)(=O)NC(=O)NCc4ccccc4)cc3)C(c3ccc(N(C)C)cc3)C2)c(C)c1", "note": "(stereo unspecified)", "growth": "26.6%"}
{"smiles": "O=C(/C=C/CN1CCOCC1)Nc1cc2c(Nc3cccc(Cl)c3F)ncnc2cc1OCCOC(F)F", "growth": "101%"}
{"smiles": "COc1ccc(/C(=N/O)c2cc(OC)c(OC)c(OC)c2)c(OC)c1N", "growth": "59.2%"}
{"smiles": "O=[N+]([O-])c1ccc(S(=O)(=O)N2CCN(c3ccnc4cc(Cl)ccc34)CC2)c([N+](=O)[O-])c1", "growth": "108%"}
{"smiles": "Cc1cc(N/C=c2\\sc3ncnn3c2=O)no1", "growth": "104%"}
{"smiles": "O=C(Nc1ccc(F)c(Cl)c1)c1n[nH]c(=O)c2ccccc12", "growth": "115%"}
{"smiles": "O=C(CCCn1c(=O)c2sc3ccccc3c2n2nnc(-c3ccccc3)c12)NCCc1cnc[nH]1", "growth": "-49.7% (active)"}
{"smiles": "CC1=C(C#N)C(C)(C)C(C#N)=C(C)N1", "growth": "110%"}
{"smiles": "COc1cc(CCn2nnc3c(Nc4ccc(N5CCOCC5)cc4)ncnc32)cc(OC)c1", "growth": "97%"}
{"smiles": "COc1ccc(-c2cn[nH]c2-c2cc(OC)c3c(c2)OCO3)cc1", "growth": "39.4%"}
{"smiles": "Cc1ccc(OCCn2c(C)nn(-c3ccc(Cl)cc3)c2=O)cc1", "growth": "101%"}
{"smiles": "O=C(Nc1ccc(I)cc1)c1cc([N+](=O)[O-])ccc1O", "growth": "16.4%"}
{"smiles": "O=C(NNC(=S)Nc1ccccc1)c1ccccn1", "growth": "46%"}
{"smiles": "COc1ccc(-c2cn[nH]c2-c2cc(OC)c3c(c2)OCCO3)cc1", "growth": "49.3%"}
{"smiles": "COc1cc(Cn2c(SCCC(=O)Nc3ccc(F)cc3)nc3ccccc3c2=O)cc(OC)c1OC", "growth": "99.8%"}
{"smiles": "COc1cc(-c2cc(/C=C3\\CCCCC3=O)[nH]n2)cc(OC)c1OC", "growth": "114%"}
{"smiles": "Cc1ccc(S(=O)(=O)NCCCNc2nccc(-c3c(-c4ccccc4)nc4sccn34)n2)cc1", "growth": "78.5%"}
{"smiles": "O=C1C2=C(C(=O)c3c(O)ccc(O)c31)N(c1cccnc1)Cc1ccccc1O2", "growth": "-72% (active)"}
{"smiles": "COc1ccc(NC(=O)CSc2nc3ccc(Cl)cc3c(=O)n2-c2ccccc2C(F)(F)F)c(OC)c1OC", "growth": "92.1%"}
{"smiles": "CC(C)C[C@H](NC(=O)[C@@H](Cc1ccccc1)n1ccc(Nc2ccccc2)cc1=O)B(O)O", "growth": "21.7%"}
{"smiles": "Cc1cccc(NC(=O)c2sc3nc4c(cc3c2N)CCCC4)c1", "growth": "53%"}
{"smiles": "O=c1oc2c([nH]c3ccc4ccccc4c32)c2ccccc12", "growth": "134%"}
{"smiles": "CC1CCc2c(sc(NC(=O)CSc3nnc4ccccn34)c2C(N)=O)C1", "note": "(stereo unspecified)", "growth": "137%"}
{"smiles": "CC1Cc2c(N(C)C)ncnc2N(C)c2ccc(Cl)cc21", "note": "(stereo unspecified)", "growth": "52.4%"}
{"smiles": "CCC(=O)Oc1cc(/C=C/C(=O)O[C@H]2C[C@H]3CN4CCc5c([nH]c6cc(OC)ccc56)[C@@H]4C[C@@H]3[C@@H](C(=O)OC)[C@@H]2OC)ccc1OC", "growth": "88.8%"}
{"smiles": "CN(C)C/C=C/C(=O)Nc1cc2c(Nc3cccc(Cl)c3F)ncnc2cc1OCCOC(F)F", "growth": "78.2%"}
{"smiles": "O=C1Nc2cc(Cl)ccc2Oc2cc(Oc3ccccc3)ccc21", "growth": "71%"}
{"smiles": "c1cncc(CNc2ccccc2-c2nnc(Nc3ccc4c(c3)OCCO4)o2)c1", "growth": "68.9%"}
{"smiles": "COC1=CC(c2ccc[nH]2)=N/C1=C\\c1[nH]c(C)c(C(=O)CCCCC(=O)Oc2ccc3c(c2)CCC2C3CC[C@]3(C)[C@@H](O)CC[C@@H]23)c1C", "note": "(stereo partly specified)", "growth": "81.3%"}
{"smiles": "COc1ccc(/C=c2\\sc3n(c2=O)C2C(NN=3)N(C)C(=O)N2C)cc1", "note": "(stereo unspecified)", "growth": "54.7%"}
{"smiles": "Cc1sc(N=Nc2ccc(N(C)C)cc2)[n+]([O-])c1C", "growth": "102%"}
{"smiles": "COc1cc(/C=C/C(=O)c2ccccc2O)ccc1OCCCOc1cc2c(cc1OC)C(=O)N1CCC[C@H]1C=N2", "growth": "-64.3% (active)"}
